Compound activity as filed in PubChem BioAssay.
CDK5 p35 inh: blocks human CDK5/p35 kinase activity; 330,000 tested, 0.01% active; Q00535+Q15078; Recombinant CDK5/p35, ADP-Glo luminescence, 60 min; inhibition, % at 10 µM;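 active means highest replicate inhibition of at least 50% and at least 75% of replicates reaching 50%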
SMARCA2 activ: SMARCA2 function activation, primary screen; MG213 cells, MMTV-luciferase reporter, dexamethasone, overnight; activation, % at 9.1 µM; 370,000 tested, 1% active; in the data active means activation above about 7.8%
Dyrk1A ADPGlo: blocks rat Dyrk1A kinase activity. 310,000 tested, 0.43% active. inhibition, % at 12.5 µM. Q63470. ADP-Glo luminescence, NFATc1 peptide; in the data active means inhibition above about 50%
dFosB activator: enhances mouse delta FosB homodimer DNA binding; P13346; purified delta FosB, TAMRA-CDK5 oligo fluorescence polarization; percent of positive-control signal above neutral wells; activation, % at 25 µM; 340,000 tested, 0.99% active; AID 493131;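 active means mean activation above about 17%, with every replicate also reaching it, limit read from the data, passing the limit was not always enough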
Target sequence (P13346 whole entry, looked up): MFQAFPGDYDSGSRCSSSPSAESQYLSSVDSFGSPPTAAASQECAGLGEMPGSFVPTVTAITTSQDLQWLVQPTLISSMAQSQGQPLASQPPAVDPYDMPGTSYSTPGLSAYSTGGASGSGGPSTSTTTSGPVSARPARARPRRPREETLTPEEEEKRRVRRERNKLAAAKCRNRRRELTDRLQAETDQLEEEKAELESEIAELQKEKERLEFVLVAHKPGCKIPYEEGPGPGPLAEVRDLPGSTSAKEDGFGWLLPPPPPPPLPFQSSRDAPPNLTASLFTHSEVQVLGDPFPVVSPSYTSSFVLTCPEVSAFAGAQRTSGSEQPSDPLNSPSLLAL
esBAF inh: SWI/SNF esBAF complex inhibition | reporter increase, % at 12.5 µM | 350,000 tested, 2% active | AID 602393 | mouse ES cells, Bmi1-luciferase knock-in reporter, 24 h; 100% = twice the neutral-well signal; in the data active means activation above about 40%;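 further: a rise in the Bmi1 reporter signal indicates esBAF inhibition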
Rtt109 Vps75: blocks Candida albicans Rtt109/Vps75 acetyltransferase activity. Q5AAJ8. purified Rtt109/Vps75, ThioGlo CoA-SH fluorescence, 4 h. inhibition, % at 34.9 µM. 330,000 tested, 0.16% active;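 active means inhibition of at least 50% in every replicate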
SMARCA2 conf: SMARCA2 activation, confirmation screen; shares compounds with SMARCA2 activ; activation, % at 9.1 µM; AID 652260; MG213 cells, MMTV-luciferase with dexamethasone, luminescence, overnight; MG213 cells expressing E1A, Rb sequestered; DMSO wells 0%, reference activator 100%; 3,500 tested, 30% active;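 active means activation above its plate's cutoff, the mean activation of tested wells plus 3 SD, cut at about 7.9% in these data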
VP16 Luc act: activates GAL4-VP16 luciferase, flagging SMARCA2 activator hits; shares compounds with SMARCA2 activ; HEK293 GAL4-VP16 pG5luc reporter, luciferase luminescence; scaled: DMSO wells 0%, SAHA wells 100%; activation, % at 9.1 µM; 3,500 tested, 41% active; AID 686939;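 active means activation above the solvent-only control well mean plus 3 SD, averaged across control plates, cut at about 5.2% in these data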
Large screens that a line does not name were inactive (follow-up assays come after a bar, where shown); ! = a repeat was not active. In the library only some 3.2% were active in any assay of this set; here they are far more common.

C[C@H](CO)N1C[C@H](C)[C@H](CN(C)C(=O)c2ccncc2)Oc2ncc(C#CC3CCCCC3)cc2C1=O	none (no result: CDK5 p35 inh, SMARCA2 activ, Dyrk1A ADPGlo, dFosB activator, Rtt109 Vps75)
CCOC(=O)c1ccc(N2Cc3ccccc3C2=N)cc1	SMARCA2 activ 12 | SMARCA2 conf 11 | VP16 Luc act inactive
COc1ccc(S(=O)(=O)N2CCCCC2)cc1NC(=O)c1ccccc1	none (no result: esBAF inh)
CC(=O)c1ccc(N2CCN(C(=S)NCCCN(C)C)CC2)cc1	SMARCA2 activ 8.2 (no result: esBAF inh) | SMARCA2 conf inactive | VP16 Luc act inactive
C#CCn1c(=NC(=O)c2cccs2)sc2cccc(OCC)c21	none
Cc1ccsc1C(=O)OCc1cc(=O)n2ccsc2n1	none
O=C(NC(=S)Nc1ccc2c(c1)OCCO2)c1ccco1	none
Cc1ccc(-c2nc(N/N=C/c3ccccc3[N+](=O)[O-])c3ccccc3n2)cc1	SMARCA2 activ 8.2 | SMARCA2 conf inactive | VP16 Luc act 8.2
CCC1(c2ccc(Cl)cc2)NC(=S)N(c2ccc(C)cc2)N1 (configuration not stated)	SMARCA2 activ 9.3 (no result: esBAF inh) | SMARCA2 conf inactive | VP16 Luc act inactive
Cc1ccc(OCc2nc3ccccc3[nH]2)cc1	SMARCA2 activ 13.6 | SMARCA2 conf 10.2 | VP16 Luc act 8.2
CC(C)C(=O)Nc1cccc(NC(=O)c2ccc(Cl)cc2Cl)c1	SMARCA2 activ 8.5 (no result: esBAF inh) | SMARCA2 conf inactive | VP16 Luc act inactive
COc1cc(F)ccc1-c1csc(C(NC(C)=O)c2cccc(F)c2)n1 (configuration not stated)	SMARCA2 activ 10.1 (no result: CDK5 p35 inh, Dyrk1A ADPGlo, dFosB activator, Rtt109 Vps75) | SMARCA2 conf inactive | VP16 Luc act inactive
CCOCCCNc1nc2ccccc2[nH]1	none
COCC(=O)N(C)C[C@@H]1Oc2cc(-c3ccc(OC)cc3)ccc2S(=O)(=O)N([C@H](C)CO)C[C@H]1C	none (no result: CDK5 p35 inh, SMARCA2 activ, Dyrk1A ADPGlo, dFosB activator, Rtt109 Vps75)
Cc1ccc(S(=O)(=O)N2CCN(C(=O)COC(=O)COc3ccccc3)CC2)cc1	none
O=C(NC(=S)Nc1cccc(O)c1)c1ccco1	SMARCA2 activ 9.1 | SMARCA2 conf inactive | VP16 Luc act 7.6
COc1ccc(/C=C2\OC(=O)c3c(OC)cccc32)cc1OC	SMARCA2 activ 8.6, esBAF inh 47.6 | SMARCA2 conf 22.1 | VP16 Luc act 13.9
COc1ccccc1CNC(=O)C[C@H]1CC[C@H]2[C@@H](COC[C@@H](O)CN2C(=O)Nc2ccc(F)cc2)O1	none (no result: CDK5 p35 inh, SMARCA2 activ, Dyrk1A ADPGlo, dFosB activator, Rtt109 Vps75)
C/C(N)=C(/C#N)C(=O)CSc1cc(C)c2cc(C)cc(C)c2n1	SMARCA2 activ 8.5 (no result: Dyrk1A ADPGlo) | SMARCA2 conf inactive | VP16 Luc act inactive
Cc1cc(C)c2c(n1)sc1c(N3CCN(CCO)CC3)ncnc12	SMARCA2 activ 8.5 | SMARCA2 conf inactive | VP16 Luc act inactive
O=c1[nH]c2ccccc2nc1-c1cccs1	SMARCA2 activ 8.2, esBAF inh 68.1 | SMARCA2 conf 8.6 | VP16 Luc act inactive
C[C@H](CO)N1C[C@H](C)[C@H](CN(C)Cc2ccc(Cl)c(Cl)c2)Oc2ccc(NS(=O)(=O)c3cccs3)cc2CC1=O	none (no result: CDK5 p35 inh, SMARCA2 activ, Dyrk1A ADPGlo, dFosB activator, Rtt109 Vps75)
O=C(O)c1cc(NC(=O)c2cccc(N3C(=O)c4ccccc4C3=O)c2)cc(C(=O)O)c1	none
c1ccc2[nH]c(-c3ccnc4ccccc34)nc2c1	SMARCA2 activ 10.7! | SMARCA2 conf inactive | VP16 Luc act inactive
NCC[C@@H]1CC[C@H](NC(=O)c2ccccc2F)[C@H](CO)O1	none (no result: CDK5 p35 inh, SMARCA2 activ, Dyrk1A ADPGlo, dFosB activator, Rtt109 Vps75)
CNc1c(NS(=O)(=O)c2ccc(F)cc2)c(=O)oc2ccccc12	none
CCCCNc1ncnc2c1cnn2-c1ccc(Cl)cc1	SMARCA2 activ 10.5 | SMARCA2 conf inactive | VP16 Luc act 9.8
COc1ccc(NC(=O)CN2C(=O)NC3(CCCC3)C2=O)c(OC)c1	none
C[C@H]1CN([C@@H](C)CO)C(=O)Cc2cc(NS(=O)(=O)c3cccs3)ccc2O[C@@H]1CN(C)S(=O)(=O)c1ccc(Cl)cc1	none (no result: CDK5 p35 inh, SMARCA2 activ, Dyrk1A ADPGlo, dFosB activator, Rtt109 Vps75)
Cc1ccc(C(=O)O/N=C(\N)c2cccc([N+](=O)[O-])c2)cc1	none
COc1ccc(Br)cc1CN(C)CC(=O)Nc1c(Cl)ccc(C)c1Cl	SMARCA2 activ 8.1 (no result: esBAF inh) | SMARCA2 conf inactive | VP16 Luc act inactive
